Consider 36 compounds from PubChem BioAssay (EPA / NIEHS).

Each structure is given as a SMILES string. Several values for one entry are separate records, joined by “and”; a condition that tells them apart may be missing. Equal values may be shown once. Inconclusive results are not listed. Activity calls are given as the source filed them. The calls were made as follows, unless noted: active = hit-call score of the fitted dose curve at least 0.9, where 1 is the maximum; inactive = score below 0.9.

Read-out in assay [1]: Interleukin-8 (IL8), CXCL8 (gene 3576)
Briefly: BSK_3C_IL8: BioMAP Diversity Plus: 3C Assay for Interleukin-8 (IL8) Biomarker Activity (AID 2283020). Particulars: primary human endothelial cells (HUVEC); actives raise or lower the signal. In short, it runs like this: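 Primary human umbilical vein endothelial cells were dosed for 24 h. IL-8 was quantified by ELISA and fitted bidirectionally against DMSO. Cytotoxicity was assessed in parallel cultures by SRB staining at 560 nm.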

Read-out in assay [2]: Monokine induced gamma interferon (MIG), CXCL9 (gene 4283)
Briefly: BSK_3C_MIG: BioMAP Diversity Plus: 3C Assay for Monokine induced gamma interferon (MIG) Biomarker Activity (AID 2283021).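 As to AC50: MIG protein level measured by immunoassay in the treated endothelial cultures.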 Conditions: primary human endothelial cells (HUVEC); actives raise or lower the signal. In short, it runs like this:
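HUVEC primary endothelial cultures dosed with chemical; MIG quantified by ELISA at 24 h. Data fitted bidirectionally against DMSO control, with parallel SRB total-protein staining for cytotoxicity.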

The target in assay [3] is human Vitamin D Receptor (VDR), VDR (gene 7421) (UniProt P11473). Briefly: ATG_VDR_TRANS: Attagene TRANS-FACTORIAL HepG2 Assay for human Vitamin D Receptor (VDR) (AID 2283022; active = hit-call score of the fitted dose curve at least 0.9, where 1 is the maximum). In short, it runs like this:
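Transactivation by an exogenous VDR-Gal4 chimera in transiently transfected HepG2 cells was measured as reporter transcript level 24 hours after chemical treatment. RT-PCR products were analysed by capillary electrophoresis and fitted in the positive direction relative to DMSO.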

Read-out in assay [4]: Matrix Metallopeptidase 1 (MMP1), MMP1 (gene 4312)
Briefly: BSK_BE3C_MMP1: BioMAP Diversity Plus: BE3C Assay for Matrix Metallopeptidase 1 (MMP1) Biomarker Activity (AID 2283024). Particulars: primary human bronchial epithelial cells; actives raise or lower the signal. In short, it runs like this:
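Human primary bronchial epithelial cells (BE3C system) dosed for 24 h; MMP-1 quantified by ELISA. Bidirectional fit against DMSO; cytotoxicity tracked in parallel cultures by SRB total-protein staining.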

Read-out in assay [5]: Pselectin, SELP (gene 6403)
Briefly: BSK_4H_Pselectin: BioMAP Diversity Plus: 4H Assay for Pselectin Biomarker Activity (AID 2283026). Particulars: primary human endothelial cells (HUVEC); actives raise or lower the signal. In short, it runs like this: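 Primary human umbilical vein endothelial cells were treated 24 h, and cell-surface P-selectin was then quantified by ELISA. Bidirectional fit versus DMSO; cytotoxicity checked in parallel cultures by SRB total-protein staining.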

Assay [6] is described as follows: BSK_4H_SRB: Viability Assessment in the BioMAP Diversity Plus: 4H Assay (AID 2283027).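 Also: cells exposed to compound for 24 h before staining.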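 As to AC50: curves fitted both ways versus DMSO so AC50 may be loss or gain.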 Conditions: primary human endothelial cells (HUVEC). Summed up:
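Human umbilical vein endothelial cells were dosed with chemical and, after 24 h, fixed with 10% TCA, stained with 0.1% sulforhodamine B, and read at 560 nm to give total protein as a cytotoxicity measure. Bidirectional fitting relative to DMSO control.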

Assay [7] is described as follows: BSK_BE3C_SRB: Viability Assessment in the BioMAP Diversity Plus: BE3C Assay (AID 2283028).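 As to AC50: fitted both ways so AC50 may mark signal gain or loss versus DMSO.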 Conditions: primary human bronchial epithelial cells. In short, it runs like this: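 Cytotoxicity read-out: SRB (0.1%) staining of TCA-fixed (10%) human lung bronchial epithelial cells, absorbance 560 nm, 24 h post-dosing. Curves fitted both directions relative to DMSO.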

Read-out in assay [8]: Thrombomodulin, THBD (gene 7056)
Briefly: BSK_3C_Thrombomodulin: BioMAP Diversity Plus: 3C Assay for Thrombomodulin Biomarker Activity (AID 2283029). Particulars: primary human endothelial cells (HUVEC); actives raise or lower the signal. In short, it runs like this:
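Human umbilical vein endothelial cells were exposed to chemicals for 24 h; cell-surface thrombomodulin quantified by ELISA, with bidirectional fitting against DMSO baseline.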

A short description of assay [9]: BSK_3C_SRB: Viability Assessment in the BioMAP Diversity Plus: 3C Assay (AID 2283023).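 Also: fitted both ways against DMSO so a hit may be signal rise or drop.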 Conditions: primary human endothelial cells (HUVEC). In short, it runs like this: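 Cytotoxicity readout in parallel HUVEC 3C cultures: after 24 h compound exposure, cells fixed with 10% TCA, stained with 0.1% SRB and read at 560 nm. Gain or loss relative to DMSO fitted.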
A short description of assay [10]: BSK_3C_Vis: BioMAP Diversity Plus: 3C Assay for Morphology Visualization (AID 2283025).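 Also: fitted both ways so gain or loss versus DMSO counts.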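 As to AC50: light microscopy image of cell morphology used as background control.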 Conditions: primary human endothelial cells (HUVEC). In short, it runs like this:
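Human umbilical vein endothelial cell morphology was inspected by light microscopy 24 h after chemical dosing; scored bidirectionally relative to DMSO.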

Chain of human Vitamin D Receptor (VDR), VDR (gene 7421) (P11473 whole entry, looked up, the tested form may be a part): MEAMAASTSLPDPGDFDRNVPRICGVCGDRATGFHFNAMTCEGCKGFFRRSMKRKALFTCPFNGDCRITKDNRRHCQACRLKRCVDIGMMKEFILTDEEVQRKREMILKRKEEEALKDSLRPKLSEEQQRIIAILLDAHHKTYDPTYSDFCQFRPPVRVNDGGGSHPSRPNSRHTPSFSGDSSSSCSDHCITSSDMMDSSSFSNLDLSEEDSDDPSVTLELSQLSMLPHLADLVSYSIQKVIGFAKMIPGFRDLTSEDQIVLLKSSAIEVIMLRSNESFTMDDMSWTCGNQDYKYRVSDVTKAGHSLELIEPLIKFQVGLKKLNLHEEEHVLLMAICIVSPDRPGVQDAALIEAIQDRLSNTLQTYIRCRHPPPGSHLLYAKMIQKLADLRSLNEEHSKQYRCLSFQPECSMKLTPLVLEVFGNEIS

Turning to `O=C(CC(=O)C(F)(F)C(F)(F)F)C(F)(F)F`, the result in assay [1], in assay [2], in assay [3], in assay [4], in assay [5] and in assay [6] was inactive. Also, the outcome in [7] and in [8] was inactive.

As for `O=C(O)C(F)(F)C(F)(F)F`, the outcome in assay [1], in assay [2], in assay [3], in [4], in [5] and in [6] was inactive. Moreover, the outcome in assay [7] and in assay [8] was inactive.

Regarding `C=C(C)C(=O)OCC(F)(F)C(F)(F)C(F)(F)F`, the result in [1], in assay [2], in [3], in assay [4], in assay [5] and in assay [6] was inactive. Also, the outcome in assay [7] and in assay [8] was inactive.

In the case of `CS(C)(=O)=O`, the result in [1], in [2], in assay [9], in assay [4], in [10] and in assay [5] was inactive. The outcome in assay [6], in [7] and in [8] was inactive.

Consider `O=C(O)C(F)(F)C(F)(F)C(F)F`, for which the result in assay [1], in assay [2], in assay [3], in [4], in assay [5] and in assay [6] was inactive. The outcome in [7] and in assay [8] was inactive.

On to `CCCCCCOC(=O)c1ccccc1O`, for which the AC50 (commonly the concentration at which the activity in the assay is half-maximal) in [1] was 41.7 µM (active) and 44.8 µM (active); in assay [2] it was 41.2 µM (active) and 40.8 µM (active); in assay [5], 40.7 µM (active) and 41.9 µM (active); in assay [6], 44.2 µM (active) and 42.6 µM (active). The compound was called inactive in assay [3], in assay [4], in assay [7] and in [8].

On to `C=CC(F)(F)C(F)(F)C(F)(F)C(F)(F)C(F)(F)C(F)(F)C(F)(F)C(F)(F)C=C`, for which the outcome in assay [1], in [2], in assay [9], in assay [4], in [5] and in [6] was inactive. Further, the result in assay [7] and in [8] was inactive.

With `CNC(=S)NC`, the call in assay [3] was inactive.

In the case of `Nc1cc(Cl)c(N)c(Cl)c1`, the outcome in assay [3] was inactive.

On to `O=C(OCCOCCOCCOC(=O)c1ccccc1)c1ccccc1`, for which the result in assay [3] was inactive.

On to `COC(=O)C1CCC(C(=O)OC)CC1` (configuration not stated), for which, in [3], the compound was called inactive.

On to `C(=C(c1ccccc1)c1ccccc1)c1ccccc1`, for which the call in [3] was inactive.

Regarding `O=S(=O)(O)c1ccc2ccccc2c1`, the compound was called inactive in assay [3].

`O=C(C=Cc1ccccc1)OCC=Cc1ccccc1`: the result in assay [3] was inactive.

For the compound `CCCCCC=O`, the compound was classed as inactive in assay [3].

For `CCN(CC)c1ccc2c(C)cc(=O)oc2c1`, the result in assay [1], in assay [2], in assay [4], in assay [5], in assay [6] and in assay [7] was inactive. Besides, the outcome in assay [8] was inactive. In assay [10], the half-maximal activity concentration (AC50) was 37.5 µM (active).

Regarding `OCC(F)(F)C(F)(F)C(F)(F)F`, the result in assay [1], in [2], in assay [4], in assay [5], in assay [6] and in assay [7] was inactive. Further, the result in assay [8] was inactive.

Take `FC(F)(F)C(F)(F)C(F)(F)C(F)(F)C(F)(F)C(F)(F)C(F)(F)I`: the result in [1], in [2], in assay [4], in [5], in [6] and in assay [7] was inactive. Moreover, the result in assay [8] was inactive.

As for `OC[C@@H](O)[C@@H](O)[C@H](O)[C@@H](O)CO`, in assay [3], the outcome was inactive.

For `CC(C)=CCCC(C)CCOC(=O)C(C)C` (configuration not stated), in assay [3], the outcome was inactive.

As to `O=S(=O)(O)C(F)(F)C(F)(F)C(F)(F)C(F)(F)C(F)(F)C(F)(F)C(F)(F)F`, the result in [1], in assay [2], in [9], in [5], in [6] and in assay [7] was inactive. Moreover, the result in assay [8] was inactive. Besides, the concentration at half-maximal activity (AC50) in [4] is 8.64 µM (active) and 15.6 µM (active).

For the compound `C=CC(F)(F)C(F)(F)C(F)(F)C(F)(F)C(F)(F)C(F)(F)C(F)(F)C(F)(F)F`, the outcome in assay [1], in assay [2], in assay [9], in [4], in assay [5] and in [6] was inactive. Further, the outcome in assay [7] and in assay [8] was inactive.

On to `CC(C)(C)c1ccc(OC2CCCCC2O)cc1` (configuration not stated), for which, in [3], the call was inactive.

In the case of `O=C(O)C(F)(F)C(F)(F)OC(F)(F)F`, the outcome in assay [1], in assay [2], in assay [4], in assay [5], in assay [6] and in [7] was inactive. For the same compound, the result in [8] was inactive.

In the case of `CC(Cc1ccc(O)c(O)c1)C(C)Cc1ccc(O)c(O)c1` (configuration not stated), the result in assay [3] was inactive.

As to `c1ccc(B(c2ccccc2)c2ccccc2)cc1`, in [3], the compound was classed as inactive.

Take `Nc1ccc(Oc2cccc(Oc3ccc(N)cc3)c2)cc1`: the compound was classed as inactive in assay [3].

Take `C=CC/C=C/C/C=C/C/C=C/C`: the result in [1], in assay [2], in [4], in assay [10], in assay [5] and in [6] was inactive. The outcome in assay [7] and in [8] was inactive.

Turning to `C1COCCN1`, the compound was classed as inactive in [3].

Regarding `O=C(O)C(F)(F)C(F)(F)C(F)(F)C(F)(F)C(F)(F)C(F)(F)C(F)(F)C(F)(F)C(F)(F)C(F)F`, the result in [1], in assay [2], in [4] and in assay [5] was inactive. Further, the AC50 in assay [9] is 47.3 µM (active) and 49.5 µM (active); in assay [6], 48.6 µM (active) and 45.8 µM (active); in assay [7], 21 µM (active) and 20.7 µM (active); in assay [8], 49.3 µM (active) and 46.1 µM (active).

`CCCCCCS`: the result in assay [3] was inactive.

`FC1CC(F)(F)C(F)(F)C1(F)F` (configuration not stated): the outcome in assay [1], in assay [2], in assay [4], in [5], in [6] and in assay [7] was inactive. The outcome in assay [8] was inactive.

Consider `O=C(O)C(F)(OC(F)(F)C(F)(OC(F)(F)C(F)(OC(F)(F)C(F)(F)C(F)(F)F)C(F)(F)F)C(F)(F)F)C(F)(F)F` (configuration not stated), for which the outcome in [1], in assay [2], in assay [4], in [5], in [6] and in assay [7] was inactive. The result in assay [8] was inactive.

`O=C(O)C(F)(F)C(F)(F)C(F)(F)C(F)(F)C(F)(F)C(F)(F)C(F)(F)C(F)(F)C(F)(F)C(F)(F)C(F)(F)C(F)(F)C(F)(F)F`: the result in [1], in assay [2], in assay [4], in [5], in assay [6] and in assay [7] was inactive. Besides, the outcome in [8] was inactive.

As to `CCCCCCOC(=O)c1ccccc1`, in assay [3], the call was inactive.

In the case of `CC/C=C\CCOC(C)=O`, the compound was classed as inactive in assay [3].
